According to PMC4336329 (PLoS ONE, 2015):
Among all 310,000 compounds or so, about 2,200 (0.71%) showed an effect of 50% or more. Effects have a minus sign here. The sample as a whole holds a higher share of strong results than the screen did.

Target: human ether-à-go-go-related gene (hERG) potassium channel (human, UniProt Q12809)
Assay: primary screen, population patch clamp on CHO cells stably expressing hERG; higher = less effect of the substance

human ether-à-go-go-related gene (hERG) potassium channel, sequence (Q12809 whole entry, looked up): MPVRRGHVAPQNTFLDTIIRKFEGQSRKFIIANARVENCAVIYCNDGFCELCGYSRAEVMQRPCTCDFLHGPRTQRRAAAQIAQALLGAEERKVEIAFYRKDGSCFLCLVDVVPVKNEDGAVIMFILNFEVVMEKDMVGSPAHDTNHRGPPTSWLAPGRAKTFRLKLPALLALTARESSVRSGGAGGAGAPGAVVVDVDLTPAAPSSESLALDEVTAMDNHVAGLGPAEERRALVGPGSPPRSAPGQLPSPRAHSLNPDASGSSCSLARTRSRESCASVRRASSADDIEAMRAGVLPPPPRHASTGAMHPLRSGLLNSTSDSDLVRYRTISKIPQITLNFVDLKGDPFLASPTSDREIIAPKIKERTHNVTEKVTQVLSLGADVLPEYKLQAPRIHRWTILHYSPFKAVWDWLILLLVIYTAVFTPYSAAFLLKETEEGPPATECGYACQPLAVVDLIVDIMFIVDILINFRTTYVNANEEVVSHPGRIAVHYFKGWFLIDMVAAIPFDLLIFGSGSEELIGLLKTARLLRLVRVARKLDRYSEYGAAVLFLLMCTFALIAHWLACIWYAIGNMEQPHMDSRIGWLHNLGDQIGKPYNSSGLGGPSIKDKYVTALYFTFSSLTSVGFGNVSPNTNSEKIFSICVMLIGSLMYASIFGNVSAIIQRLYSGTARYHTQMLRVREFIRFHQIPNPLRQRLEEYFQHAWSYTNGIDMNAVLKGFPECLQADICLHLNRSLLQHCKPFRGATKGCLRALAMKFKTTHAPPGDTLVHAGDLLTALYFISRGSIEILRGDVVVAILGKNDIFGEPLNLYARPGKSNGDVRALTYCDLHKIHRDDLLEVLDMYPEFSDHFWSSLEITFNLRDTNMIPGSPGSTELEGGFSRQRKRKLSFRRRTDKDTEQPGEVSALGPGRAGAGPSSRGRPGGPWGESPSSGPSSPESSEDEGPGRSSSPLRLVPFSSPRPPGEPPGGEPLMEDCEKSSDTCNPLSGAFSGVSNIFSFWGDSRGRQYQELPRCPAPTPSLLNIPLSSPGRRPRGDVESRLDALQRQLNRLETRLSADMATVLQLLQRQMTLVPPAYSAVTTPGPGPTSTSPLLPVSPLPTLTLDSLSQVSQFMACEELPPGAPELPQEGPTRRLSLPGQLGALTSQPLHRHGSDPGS

Row | Structure (SMILES) | hERG current change (%, negative = inhibition) at 1uM
1 | COCCN(CCOC)S(=O)(=O)c1ccc(C(=O)NC2CCN(Cc3ccccc3)CC2)cc1.Cl | -1.24%
2 | CCn1c(SCC(=O)Nc2nc(C)cs2)nnc1-c1ccoc1C | 10.4%
3 | O=C(CSc1nnc(-c2cccs2)n1-c1ccccc1)NCc1ccco1 | -65.9%
4 | CC(Cc1ccc(Cl)cc1)N1CCC(n2nccc2NC(=O)C2CCCC2)CC1 (stereo not drawn) | -67.5%
5 | COc1cc(CN2CCN(CCCc3ccccc3)CC2CCO)cc(OC)c1 (stereo not drawn) | -46.8%
6 | CCOc1ccccc1OCCN1CCC(Cc2ccccc2)CC1.O=C(O)C(=O)O | -53.7%
7 | O=C(COc1ccc(F)cc1)Nc1c(C(=O)N2CCC(N3CCCCC3)CC2)oc2ccccc12 | -33.8%
8 | O=C(Nc1ccccc1N1CCN(C(=O)c2ccccc2)CC1)c1ccccc1Cl | -29.8%
9 | O=C(C1CC(=O)N(c2ccc(F)cc2)C1)N1CCN(c2ccccc2)CC1 (stereo not drawn) | -13.6%
10 | CCc1ccc(NC(=O)c2noc(C(C)C)c2[N+](=O)[O-])cc1 | 8.97%
11 | C/C(=N/O)c1ccc2c(c1)OCCOCCOc1cc(/C(C)=N/O)ccc1OCCOCCO2 | -79.7%
12 | CCn1c2ccccc2c2cc(NC(=O)CSc3nnc(-c4cccc(Cl)c4)o3)ccc21 | 9.78%
13 | CCOC(=O)c1cnc2c(C(=O)OC)cccc2c1NCc1ccco1 | -71.4%
14 | O=C(O)c1cccc(NC(=S)NC(=O)c2cncc(Br)c2)c1 | 8.81%
15 | COc1ccc(C(=O)N2CCN(c3ccc([N+](=O)[O-])c(-n4nc(C)cc4C)c3)CC2)cc1 | -80.6%
16 | O=C1[C@H]2[C@@H](C(=O)N1c1cc(Cl)cc(Cl)c1)[C@]1(C(=O)Nc3ccccc31)N1CCC[C@@H]21 | 4.86%
17 | CSCCC(/C(O)=C(\C#N)c1nc2ccccc2[nH]1)N1C(=O)c2ccccc2C1=O (stereo not drawn) | 5.68%
18 | O=C(NCc1ccccn1)/C(=N/O)c1ccccc1 | 9.34%
19 | CCCCN(CC)CCCNC(=O)c1ccc(CS(=O)(=O)c2c(Cl)cccc2Cl)o1 | -8.53%
20 | Cc1ccc(-n2nnnc2SCc2ccc(C(=O)O)cc2)cc1C | -80.9%
21 | COc1ccc(CCC(C)N2CCC(CO)(Cc3ccccc3)CC2)cc1 (stereo not drawn) | -31.6%

Row | Structure (SMILES) | hERG current change (%, negative = inhibition) at 1uM
22 | CC(=O)Oc1ccc(-c2nc3c(C)cccc3c(=O)o2)cc1 | 11.9%
23 | COc1ccc(CNC(=O)C2(CC3CC(c4ccccc4)=NO3)CCN(C(=O)CCCCCBr)CC2)cc1 (stereo not drawn) | -60.3%
24 | COCc1c(C(=O)NCc2ccccc2CN2CCCC2)oc2ccccc12 | -34%
25 | CCN(CC)CCN(C(=O)C1=COCCO1)c1nc2cc(C)cc(C)c2s1.Cl | -36.7%
26 | O=C(O)C(C(O)c1ccc([N+](=O)[O-])cc1)[n+]1ccccc1.[Br-] (stereo not drawn) | 18.1%
27 | Cc1c(C(=O)NCCCN2CCOCC2)sc2nc(-c3ccc(F)cc3)cn12 | -16.8%
28 | Cc1cc(N2C3CCC2CC(O)(c2ccc(F)cc2)C3)nc(-c2ccccc2)n1 (stereo not drawn) | 9%
29 | Cc1ccc(C)c2c(N)c3c(nc12)CCCCC3.O=C(O)c1cncc(Br)c1 | -51.9%
30 | Cl.Nc1ccc(N2CCN(CCCCN3C(=O)C4CCCN4C3=O)CC2)cc1.O (stereo not drawn) | 18.3%
31 | Cc1ccc(-n2c(O)c(C=Nc3ccc(S(=O)(=O)Nc4ncccn4)cc3)c3ccccc3c2=O)cc1C | -2.78%
32 | COc1cc(C2NC(=O)NC(C)=C2C(=O)NCc2ccccc2)c(Cl)cc1O (stereo not drawn) | 13.7%
33 | CCCCN(C(=O)c1ccc(Cl)cc1)C1CC2CCC(C1)N2C.Cl (stereo not drawn) | -15.6%
34 | CC(C)c1ccc2c(c1)c(SC(C)(C)C)c(CC(C)(C)C(=O)O)n2Cc1ccc(Cl)cc1 | 5.14%
35 | O=C(O)C(=O)O.c1ccc(-c2ccccc2OCCCN2CCCC2)cc1 | -49.4%
36 | Cc1ccc(C(=O)C(C)OC(=O)c2ccccc2[N+](=O)[O-])cc1 (stereo not drawn) | 8%
37 | Cn1ncc2nnn(-c3ccccc3)c(=O)c21 | -0.008%
38 | CNc1cccc2c1C(=O)c1ccccc1C2=O | 5.62%
39 | CC(C)CNC(=O)C1CCN(c2ccc(S(=O)(=O)N3CCOCC3)cc2[N+](=O)[O-])CC1 | -9.02%
40 | O=S(=O)(NC1CCC(NS(=O)(=O)c2c(F)cccc2F)CC1)c1ccc2c(c1)OCCO2 (stereo not drawn) | 10.7%
41 | Cc1ccc(C)c2c(SC(C)C(=O)NCc3ccco3)nc(-c3ccccc3)nc12 (stereo not drawn) | -71.2%
42 | Cc1ccc2c(Cn3ccnc3)cc(=O)oc2c1C | 15.6%
